# Many of the other results were omitted from the sample, so the strongest signals are more common in it than they were.
# B1: LTL (Lotus tetragonolobus), P19664 (protein)
# chain: VSFNYTEFKDDGSLILQGDAKIWTDGRLAMPTDPLVNNPKTTRSAGRALYATPVPIWDSATGNVASFVTSFNFLFVIRELKYTPTDGLVFFLAPVGTEIPSGSTGGFLGIFDGSNGFNQFVAVEFDSYHNIWDPKSLRSSHVGIDVNSIMSLKAVNWNRVSGSLEKATIIYDSQTNILSVVMTSQNGQITTIYGTIDLKTVLPEKVSVGFSATTGNPEREKHDIYSWSFTSTLKEPEEQA
# Assays:
# Assay in all cases: glycan array binding signal (z-score within array); higher = stronger binding
# Details in all cases: glycan notation: IUPAC condensed, linker removed
# [1] = molecular target: GlcNAc(b1-2)Man(a1-3)[GlcNAc(b1-2)Man(a1-6)]Man(b1-4)GlcNAc(b1-4)GlcNAc
# Method in brief: (§1)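 Negative Z-scores can be read as non-binding. The Z-score is calculated within each array and then averaged across arrays of one protein sequence at different concentrations or buffers and across linkers. Arrays, 3228 in all, were curated from the Consortium for Functional Glycomics database and kept only where the protein sequence was available.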
# GlcNAc(b1-3)Gal(b1-4)Glc = molecular target: GlcNAc(b1-3)Gal(b1-4)Glc
# Method in brief: as §1
# [2] = molecular target: GlcNAc(b1-3)Gal(b1-4)GlcNAc(b1-3)Gal(b1-4)GlcNAc(b1-3)Gal(b1-4)GlcNAc(b1-2)[GlcNAc(b1-3)Gal(b1-4)GlcNAc(b1-3)Gal(b1-4)GlcNAc(b1-3)Gal(b1-4)GlcNAc(b1-6)]Man(a1-6)[GlcNAc(b1-3)Gal(b1-4)GlcNAc(b1-3)Gal(b1-4)GlcNAc(b1-3)Gal(b1-4)GlcNAc(b1-2)Man(a1-3)]Man(b1-4)GlcNAc(b1-4)[Fuc(a1-6)]GlcNAc
# Method in brief: as §1
# [3] = molecular target: GlcNAc(b1-3)Gal(b1-4)GlcNAc(b1-6)[Gal(b1-3)]GalNAc
# Method in brief: as §1
# Kdn(a2-3)Gal(b1-3)GalNAc = molecular target: Kdn(a2-3)Gal(b1-3)GalNAc
# Method in brief: as §1
# Man(a1-3)[Man(a1-6)]Man = molecular target: Man(a1-3)[Man(a1-6)]Man
# Method in brief: as §1
# [4] = molecular target: Man(a1-3)[Man(a1-6)]Man(a1-6)[Man(a1-3)]Man
# Method in brief: as §1
# [5] = molecular target: Neu5Ac(a2-3)Gal(b1-3)GalNAc(b1-3)Gal(b1-4)GlcNAc
# Method in brief: as §1
# [6] = molecular target: Neu5Ac(a2-3)Gal(b1-3)GlcNAc(b1-2)Man(a1-3)[Neu5Ac(a2-3)Gal(b1-3)GlcNAc(b1-2)Man(a1-6)]Man(b1-4)GlcNAc(b1-4)GlcNAc
# Method in brief: as §1
# [7] = molecular target: Neu5Ac(a2-3)Gal(b1-3)[Fuc(a1-4)]GlcNAc
# Method in brief: as §1
# [8] = molecular target: Neu5Ac(a2-3)Gal(b1-3)[Neu5Ac(a2-6)]GlcNAc(b1-3)[Fuc(a1-3)[Gal(b1-4)]GlcNAc(b1-6)]Gal(b1-4)Glc
# Method in brief: as §1
# Neu5Ac(a2-3)Gal(b1-4)Glc = molecular target: Neu5Ac(a2-3)Gal(b1-4)Glc
# Method in brief: as §1
# [9] = molecular target: Neu5Ac(a2-3)Gal(b1-4)GlcNAc(b1-2)Man
# Method in brief: as §1
# [10] = molecular target: Neu5Ac(a2-3)Gal(b1-4)GlcNAc(b1-3)Gal(b1-4)GlcNAc(b1-2)Man(a1-3)[Neu5Ac(a2-3)Gal(b1-4)GlcNAc(b1-3)Gal(b1-4)GlcNAc(b1-2)Man(a1-6)]Man(b1-4)GlcNAc(b1-4)GlcNAc
# Method in brief: as §1
# [11] = molecular target: Neu5Ac(a2-3)Gal(b1-4)GlcNAc(b1-3)Gal(b1-4)GlcNAc(b1-3)Gal(b1-4)GlcNAc
# Method in brief: as §1
# [12] = molecular target: Neu5Ac(a2-3)Gal(b1-4)GlcNAc(b1-3)Gal(b1-4)GlcNAc(b1-3)Gal(b1-4)GlcNAc(b1-2)Man(a1-3)[Neu5Ac(a2-3)Gal(b1-4)GlcNAc(b1-3)Gal(b1-4)GlcNAc(b1-3)Gal(b1-4)GlcNAc(b1-2)Man(a1-6)]GalNAc
# Method in brief: as §1
# [13] = molecular target: Neu5Ac(a2-3)Gal(b1-4)GlcNAc(b1-6)[Neu5Ac(a2-3)Gal(b1-3)]GalNAc
# Method in brief: as §1
# [14] = molecular target: Neu5Ac(a2-3)Gal(b1-4)[Fuc(a1-3)]GlcNAc
# Method in brief: as §1
# [15] = molecular target: Neu5Ac(a2-3)Gal6S(b1-4)[Fuc(a1-3)]GlcNAc
# Method in brief: as §1
# Neu5Ac(a2-6)Gal = molecular target: Neu5Ac(a2-6)Gal
# Method in brief: as §1
# [16] = molecular target: Neu5Ac(a2-6)Gal(b1-4)GlcNAc(b1-2)Man(a1-6)[Gal(b1-4)GlcNAc(b1-2)Man(a1-3)]Man(b1-4)GlcNAc(b1-4)GlcNAc
# Method in brief: as §1
# [17] = molecular target: Neu5Ac(a2-6)Gal(b1-4)GlcNAc(b1-2)[Neu5Ac(a2-6)Gal(b1-4)GlcNAc(b1-4)]Man(a1-3)[GlcNAc(b1-4)][Neu5Ac(a2-6)Gal(b1-4)GlcNAc(b1-2)[Neu5Ac(a2-6)Gal(b1-4)GlcNAc(b1-6)]Man(a1-6)]Man(b1-4)GlcNAc(b1-4)GlcNAc
# Method in brief: as §1
# [18] = molecular target: Neu5Ac(a2-6)Gal(b1-4)GlcNAc(b1-3)Gal(b1-4)GlcNAc(b1-2)Man(a1-3)[Neu5Ac(a2-6)Gal(b1-4)GlcNAc(b1-3)Gal(b1-4)GlcNAc(b1-2)Man(a1-6)]GalNAc
# Method in brief: as §1
# [19] = molecular target: Neu5Ac(a2-6)Gal(b1-4)GlcNAc(b1-3)Gal(b1-4)GlcNAc(b1-3)Gal(b1-4)GlcNAc
# Method in brief: as §1
# [20] = molecular target: Neu5Ac(a2-6)Gal(b1-4)GlcNAc(b1-3)Gal(b1-4)GlcNAc(b1-3)Gal(b1-4)GlcNAc(b1-2)Man(a1-3)[Neu5Ac(a2-6)Gal(b1-4)GlcNAc(b1-3)Gal(b1-4)GlcNAc(b1-3)Gal(b1-4)GlcNAc(b1-2)Man(a1-6)]GalNAc
# Method in brief: as §1
# [21] = molecular target: Neu5Ac(a2-6)Gal(b1-4)GlcNAc(b1-3)Gal(b1-4)GlcNAc(b1-3)[Neu5Ac(a2-6)Gal(b1-4)GlcNAc(b1-3)Gal(b1-4)GlcNAc(b1-6)]GalNAc
# Method in brief: as §1
# [22] = molecular target: Neu5Ac(a2-6)Gal(b1-4)GlcNAc(b1-3)Gal(b1-4)[Fuc(a1-3)]GlcNAc(b1-3)Gal(b1-4)[Fuc(a1-3)]GlcNAc
# Method in brief: as §1
# [23] = molecular target: Neu5Ac(a2-8)Neu5Ac(a2-8)Neu5Ac(a2-3)[Gal(b1-3)GalNAc(b1-4)]Gal(b1-4)Glc
# Method in brief: as §1
# Neu5Ac(b1-6)GalNAc = molecular target: Neu5Ac(b1-6)GalNAc
# Method in brief: as §1
# [24] = molecular target: Neu5Gc(a2-8)Neu5Gc(a2-3)Gal(b1-4)GlcNAc(b1-3)Gal(b1-4)GlcNAc
# Method in brief: as §1
binder,measurement,setting,value
B1,glycan array binding signal (z-score),[1],-0.3
same,glycan array binding signal (z-score),GlcNAc(b1-3)Gal(b1-4)Glc,-0.196
same,glycan array binding signal (z-score),[2],0.185
same,glycan array binding signal (z-score),[3],-0.142
same,glycan array binding signal (z-score),Kdn(a2-3)Gal(b1-3)GalNAc,0.043
same,glycan array binding signal (z-score),Man(a1-3)[Man(a1-6)]Man,-0.207
same,glycan array binding signal (z-score),[4],0.02
same,glycan array binding signal (z-score),[5],-0.26
same,glycan array binding signal (z-score),[6],-0.099
same,glycan array binding signal (z-score),[7],0.005
same,glycan array binding signal (z-score),[8],-0.123
same,glycan array binding signal (z-score),Neu5Ac(a2-3)Gal(b1-4)Glc,-0.023
same,glycan array binding signal (z-score),[9],0.022
same,glycan array binding signal (z-score),[10],2.77
same,glycan array binding signal (z-score),[11],-0.035
same,glycan array binding signal (z-score),[12],5.64
same,glycan array binding signal (z-score),[13],-0.237
same,glycan array binding signal (z-score),[14],-0.31
same,glycan array binding signal (z-score),[15],2.84
same,glycan array binding signal (z-score),Neu5Ac(a2-6)Gal,-0.162
same,glycan array binding signal (z-score),[16],-0.242
same,glycan array binding signal (z-score),[17],-0.15
same,glycan array binding signal (z-score),[18],1.11
same,glycan array binding signal (z-score),[19],-0.226
same,glycan array binding signal (z-score),[20],2.02
same,glycan array binding signal (z-score),[21],3.76
same,glycan array binding signal (z-score),[22],-0.039
same,glycan array binding signal (z-score),[23],0.131
same,glycan array binding signal (z-score),Neu5Ac(b1-6)GalNAc,-0.326
same,glycan array binding signal (z-score),[24],-0.15

# — the supplement of paper PMC8728848
